Vaccinia mCherry: vaccinia inhibition (mCherry reporter); Vaccinia virus mCherry reporter infection, fluorescence; Potency, µM (highest dose often 36.5 µM), for the others: at the highest dose activity change, negative = inhibition, usual class: inhibitors; 0.63% of 310,000 active; calls by dose curve; tested in A549 cells; also: potency is read from the fitted curve at half-maximal effect; nearly all actives have a fitted effect of over 35% in size
HCMV inh: blocks human cytomegalovirus replication; HFF cells, HCMV-luciferase reporter, 72 h; active compounds read low; activity change, negative = inhibition, % at 57.5 µM; 4.5% of 410,000 active; in the data active = activity change below about -60%; inconclusive = no clear call, values can overlap the other calls; inactive = above about -39%
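Luciferase read-out from HCMV-luciferase-infected HFFs (MOI 1 PFU/cell) 72 h post infection at 37C; compounds added after 16 h cell attachment; activity normalized between buffer-only basal and Salinomycin (10uM) inhibitor controls.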
Vaccinia Venus: vaccinia inhibition (Venus reporter); AID 720580; Vaccinia virus Venus reporter expression, fluorescence; 0.46% of 330,000 active; Potency, µM (doses to about 36.5 µM), for inactives: at the top dose activity change, negative = inhibition, most hits filed as inhibitors; calls by dose curve; tested in A549 cells; also: potency is read from the fitted curve at half-maximal effect; nearly all actives have a fitted effect of over 30% in size
LASV entry inh: blocks Lassa virus binding to or entry into cells; Lassa virus pseudotype entry inhibition, cell reporter; Potency, µM (doses to about 37.9 µM), inactives show top-dose activity change, negative = inhibition, usual class: inhibitors; 1.2% of 300,000 active; calls by dose curve; tested in HEK293 cells; also: potency is read from the fitted curve at half-maximal effect; nearly all actives have a fitted effect of over 50% in size
MARV entry inh: inhibitors of Marburg virus binding or cell entry; Marburg virus pseudotyped entry inhibition, cell reporter; Potency, µM (doses to about 37.8 µM), without a hit: top-dose activity change, negative = inhibition, hits mostly inhibitors; 1.8% of 300,000 active; AID 540276; calls by dose curve; tested in HEK293 cells; also: potency is read from the fitted curve at half-maximal effect
HCV inhibitor: HCV inhibition; Huh7.5.1 HCVcc-Cre infection, luciferase reporter, 44 h; Potency, µM (top dose mostly 41.8 µM), for the others: at the highest dose activity change, negative = inhibition, hits mostly inhibitors; 3.4% of 340,000 active; active = well fitted inhibition curve with a large enough effect; inconclusive = small, poorly fitted or top-dose-only effect, or another doubt; inactive = no such curve, though single readings can be large or run the other way; also: potency is read from the fitted curve at half-maximal effect
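1,000 cells/well; 4 h culture; + compound; + HCVcc-Cre (~0.5 moi); 44 h; luciferase substrate, RT 15 min; read 15 sec.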
* = called active by the depositor; i = inactive; ? = inconclusive; . = not tested or not shown; ! = not active in a repeat; [ ] = dose if it differs, or a comment. A selection: hits, their analogues and other compounds. The true share with any hit is near 7.8%. % is scaled to controls: 0 for no effect and ±100 for the full control effect.

SMILES	Vaccinia mCherry	HCMV inh	Vaccinia Venus	LASV entry inh	MARV entry inh	HCV inhibitor
COc1cc(CC(=O)Nc2cccc(SC)c2)cc(OC)c1OC	i	-14	-6%	-1%[46.1 µM]	?	14µM*
c1ccc(CN=C2NN=C(c3ccccc3)CS2)cc1	-16%	-30	-13%	-21%	?	?
CCN1C(=C(C#N)C#N)C=Cc2cc(C)ccc21	i	-21	-9%	7%[46.1 µM]	-17%[46.1 µM]	-10%
Cc1ccccc1NC(=O)CCC(=O)N1CC(C)Sc2ccccc21 (centres undefined)	-11%	?	-1%	20%[46.1 µM]	.	.
CCOC(=O)N1CCN(S(=O)(=O)c2ccc(C(=O)NNc3nc4cc(C)cc(C)c4s3)cc2)CC1	13µM*	.	?	?	21µM*	3.5µM*
CCCC(=O)NNC(=O)CCC(=O)NCc1ccccc1	.	-8	.	-7%	0%	-4%
CCn1c(SCc2ccccc2Cl)nc(=O)c2c(C(=O)OC)cc(C3CC3)nc21	-15%	-8	-11%	-29%[46.1 µM]	.	.
CCN(CC)CCCN1CC(O)=C(c2nc3ccccc3s2)C1=N	.	77	-20%	?	?	11µM*
Cn1c(N)c(C(=O)Nc2cccc(Cl)c2)c(=O)n(C)c1=O	-14%	156	-15%	24%	?	?
CCCCNc1nc2c(c(=O)n(Cc3ccc(Cl)c(Cl)c3)c(=O)n2C)n1C	-17%	-4	-5%	-15%[46.1 µM]	-16%[46.1 µM]	.
COC(=O)CC=C[C@H](C)[C@@H](OCc1ccccc1Br)C(C)C	.	.	.	?	14%[14.2 µM]	.
CC1(C)Cc2c(sc(NC(=O)c3ccccc3)c2C(=O)O)CO1	-5%	66	-22%	?	?	-20%
O=S1(=O)CCSC[C@@H](CN2CCOCC2)N1	.	-7	.	.	.	.
Cc1nc2c(-c3ccccc3)cnn2c(N)c1-c1ccccc1	?	-91*	?	?	?	?
C[C@H](CO)N1C[C@H](C)[C@@H](CN(C)C(=O)c2ccc3c(c2)OCO3)Oc2cc(/C=C/c3ccccc3)ccc2S1(=O)=O	-18%	-62*	?	.	.	.
Cc1ccc(OCCNc2cc(N3CCN(CCO)CC3)ccc2[N+](=O)[O-])cc1C	?	-15	?	?	?	10µM*
O=C(COC(=O)c1ccc(O)cc1O)NC1CCCCCC1	.	11	.	.	.	13µM*
COc1cc(NC(=O)C2=C(N3CCOCC3)/C(=C/c3ccc(Cl)cc3)CC2)cc(OC)c1OC	i	45	-6%	-18%	16µM*	17%
CN1CCc2c(sc3c2C(=O)NC(c2ccc(OC(=O)c4ccccc4)cc2)N3)C1 (centres undefined)	-16%[7.34 µM]	199	-9%[7.34 µM]	?	?	.
COc1ccccc1/C=C1\SC(=S)N(CCC(=O)NCCc2ccc(O)cc2)C1=O	?	-75*	?	?	?	?
COc1ccc(CCNC(=O)C(=O)NCC(c2ccco2)S(=O)(=O)c2ccc(F)cc2)cc1 (centres undefined)	-10%	?	-10%	?	.	.
O=C(Nc1ccccc1Cl)c1ccc([N+](=O)[O-])o1	?	-101*	?	?	13µM*	?
Cc1ccccc1CN1Cc2cccc3c2[C@H](C=CC3)CC1=O	i	.	-10%	.	.	.
Cn1nc(C(=O)N2CCN(c3ccc(Cl)cc3)CC2)c2c1-c1ccccc1SC2	3%	-71*	-2%	13%[46.1 µM]	3%[46.1 µM]	.
Cc1cccc(C)c1N=CN1c2ccccc2-n2cccc2C1c1ccc([N+](=O)[O-])cc1 (centres undefined)	.	-6	.	.	.	.
SMILES	Vaccinia mCherry	HCMV inh	Vaccinia Venus	LASV entry inh	MARV entry inh	HCV inhibitor
Cc1c(Cc2ccc3c(c2)OCO3)sc(NC(=O)c2ccc3ccccc3c2)c1C(N)=O	-19%	25	-15%	-9%	0%	?
CCOC(=O)N1CCc2c(sc3c2c(=O)n(-c2ccc(Cl)cc2)c(=O)n3Cc2cccc(OC)c2)C1	-10%	-12	-13%	9%[46.1 µM]	-6%[46.1 µM]	.
C=C1C(=O)O[C@@H]2[C@H]3O[C@]3(C)CC/C=C(\C)CC[C@@H]12	i	-12	-13%	.	22µM*	-11%
Cc1cccc(NC(=O)c2ccccc2O)c1C	-11%	-86*	-26%	11%	-16%	-7%
CCOc1ccccc1-n1c(SCC(=O)Nc2ccc(CC)cc2)nc2n[nH]c(C)c2c1=N	.	.	-19%	10µM*	?	-9%
Cc1ccccc1-n1sc2cc(F)ccc2c1=O	-27%	-98*	-17%	-17%	?	?
COc1cccc(C(Nc2ccccc2)c2ccc3ccc(C)nc3c2O)c1 (centres undefined)	7.1µM*	-36	?	.	.	.
CCOc1ccc(S(=O)(=O)Nc2cc(OC)ccc2OC)cc1	-22%	-64*	?	?	?	-33%
Cc1cc(C)n(-c2nc(NCCO)c3c4c(sc3n2)CCCC4)n1	.	-29	?	?	?	7.1µM*
COc1cccc(CC2(CO)CCCN(Cc3ccc(C)s3)C2)c1 (centres undefined)	-24%	-20	-10%	0%	?	0%
CCN1C(=O)N(S(=O)(=O)C(F)(F)F)C(c2ccccc2)C(C(=O)OC)=C1C (centres undefined)	.	.	.	?	-6%[14.2 µM]	.
CCn1cc(S(=O)(=O)NC2CCCCC2)cn1	0%	-60*	4%	?	-24%[46.1 µM]	8%
Cc1ccc(Nc2ncnc3c2nc2n3CCCC2)c(Br)c1	-23%	-9	-16%	21%[46.1 µM]	.	.
O=C(Nc1ccccc1)N(C1=NCCCCS1)c1cccc2ccccc12	.	31	.	7%	9%	5%
CN(C)CCCN(Cc1ccccc1)C(=S)Nc1cccc(C(F)(F)F)c1	-7%	-38	-15%	?	?	11µM*
Cc1ccc(C)c(-n2nnc(C(=O)Nc3ccc(Br)cc3)c2C)c1	-30%	-19	-19%	-4%[46.1 µM]	10%[46.1 µM]	.
Cc1noc(C)c1CC(=O)NCC1Cc2cc(-c3cccc(OC(F)(F)F)c3)ccc2O1 (centres undefined)	-24%	.	-16%	.	.	.
COc1ccc(C2=NCC(=O)N(CC(=O)NCc3ccco3)c3sc4c(c32)CCCC4)cc1	-7%	53	-5%	0%	?	?
COc1ccccc1NC(=O)C1=C(C)N(c2ccccc2)C(=S)NC1c1cccc(C(F)(F)F)c1 (centres undefined)	.	-96*	.	?	?	?
Cc1ccc(C2C3=C(CC(C)(C)CC3=O)N=C3c4ccccc4C(=O)C32)cc1 (centres undefined)	?	-68*	-27%	?	?	?
CN(C)CCNC(=O)c1ccc(Cn2c(=O)c3cccn3c3cccnc32)cc1	-12%	?	-6%	?	.	.
C[C@H]1C[C@@H](C)C(=O)[C@@H]([C@H](O)CC2CC(=O)NC(=O)C2)C1	0.32µM*	-107*	0.32µM*	.	.	?
